Test [1] can be described thus: optical density shifts of acrAB sulA E. coli – strain DRC41, OD650, 48 h, E. coli filamentation inducer project, primary screen (AID 1152).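 Further: E. coli MC1000 strain DRC41 lacking acrAB efflux pump and sulA.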 The note with it: higher = more signal, called active from +8 up or from −8 down.
A short description of test [2]: probe aLefty1 binding on compound microarray – biochemical, small-molecule microarray, 635/667 nm fluorescence, primary screen (AID 1153).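 Further: score merges spot fluorescence with signal-to-noise ratio from the scanned slide images.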 The note with it: higher = more signal.
Test [3] is described as follows: plasmodial surface anion channel blockers, osmotic lysis – cell-based, P. falciparum Indochina, OD700, 1 h, primary screen (AID 1154). The following applies: P. falciparum Indochina infected RBC osmotic lysis, higher = more signal, called active from +8 up or from −8 down.
Test [4] in a line: plasmodial surface anion channel blockers, osmotic lysis – cell-based, P. falciparum Indochina, OD700, 2 h, primary screen (AID 1155).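 Further: lysis reports solute entry through the parasite surface anion channel PSAC.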 The note with it: P. falciparum Indochina infected erythrocytes, higher = more signal, called active from +8 up or from −8 down.
The nature of test [5]: changes in parasitized red cell lysis, either direction – P. falciparum Indochina, OD700, 3 h, PSAC antagonist project, primary screen (AID 1156). The note with it: P. falciparum-infected erythrocytes, osmotic lysis, higher = more signal, called active from +8 up or from −8 down.
The nature of test [6]: plasmodial surface anion channel blockers, osmotic lysis – cell-based, P. falciparum Indochina, OD700, 18 h, primary screen (AID 1157). The note with it: P. falciparum Indochina infected erythrocytes, osmotic lysis OD700, 18 h; higher = more signal, called active from +8 up or from −8 down.
A short description of test [7]: S6 kinase pathway phospho-S6 level changes – cell-based, A549, cytoblot, luminescence, serum-stimulated, primary screen (AID 1158).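 Further: serum-stimulated A549 lung adenocarcinoma cells; signal is phosphorylated S6 detected by cytoblot immunostaining with HRP secondary.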 The following applies: 5 h, higher = more signal.
Test [8] has as its target NADPH oxidase 2 (Homo sapiens) (UniProt P04839). Briefly: compounds shifting NOX2 Amplex Red fluorescence – cell-based, HEK293-NOX2, PMA-stimulated, NOX inhibitor project, primary screen (AID 1159). Further: test concentration not given here. The following applies: 45 min, higher = more signal, called active from +8 up or from −8 down.
Test [9] addresses NADPH oxidase 4 (Homo sapiens) (UniProt Q9NPH5). As to the kind of experiment: compounds shifting NOX4 Amplex Red fluorescence – cell-based, HEK293-NOX4, tetracycline-induced, NOX inhibitor project, primary screen (AID 1160). The following applies: HEK293-NOX4, Amplex Red H2O2 fluorescence, 45 min; higher = more signal, called active from +8 up or from −8 down.
Test [10] deals with NADPH oxidase 5 (Homo sapiens) (UniProt Q96PH1). As to the kind of experiment: compounds shifting NOX5 Amplex Red fluorescence – cell-based, HEK293-NOX5, NOX inhibitor project, primary screen (AID 1161). The note with it: HEK293-NOX5, ionomycin, 45 min, higher = more signal.
Sequence of NADPH oxidase 5 (Homo sapiens) (Q96PH1 whole entry, looked up): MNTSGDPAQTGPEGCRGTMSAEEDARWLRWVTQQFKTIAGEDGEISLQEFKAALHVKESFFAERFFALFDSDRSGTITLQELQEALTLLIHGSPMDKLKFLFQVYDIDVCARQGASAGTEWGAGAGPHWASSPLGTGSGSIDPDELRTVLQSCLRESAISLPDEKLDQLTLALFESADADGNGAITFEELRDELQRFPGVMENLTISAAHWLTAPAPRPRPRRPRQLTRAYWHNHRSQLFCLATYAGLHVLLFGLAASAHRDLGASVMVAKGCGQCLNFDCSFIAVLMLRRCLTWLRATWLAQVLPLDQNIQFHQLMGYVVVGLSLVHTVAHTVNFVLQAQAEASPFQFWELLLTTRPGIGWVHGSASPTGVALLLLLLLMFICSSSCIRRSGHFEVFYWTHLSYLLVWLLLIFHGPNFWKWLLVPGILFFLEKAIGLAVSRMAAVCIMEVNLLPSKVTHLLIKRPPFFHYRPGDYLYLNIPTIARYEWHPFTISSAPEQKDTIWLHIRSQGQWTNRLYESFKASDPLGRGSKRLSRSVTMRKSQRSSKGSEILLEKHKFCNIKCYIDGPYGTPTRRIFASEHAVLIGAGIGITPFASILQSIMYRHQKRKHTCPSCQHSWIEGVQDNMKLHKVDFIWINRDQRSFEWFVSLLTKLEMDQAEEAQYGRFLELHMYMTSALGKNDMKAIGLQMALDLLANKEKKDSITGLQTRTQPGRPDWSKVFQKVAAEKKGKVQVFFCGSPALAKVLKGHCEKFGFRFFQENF
Test [11] is described as follows: compound effects on lung adenocarcinoma cell viability – A549, calcein-AM fluorescence, 48 h, basal, profiling panel (AID 1162). Further: test concentration not given here. The following applies: higher = more signal.
Test [12] is described as follows: compound effects on differentiated 3T3-L1 adipocyte viability – cell-based, 3T3-L1 adipocytes, calcein-AM fluorescence, 48 h, basal, profiling panel (AID 1163). Further: test concentration not given here. The following applies: 3T3-L1 adipocytes viability, higher = more signal.
Test [13] can be described thus: compound effects on hepatocellular carcinoma cell viability – HepG2, calcein-AM fluorescence, 48 h, basal, profiling panel (AID 1164). Further: test concentration not given here. The following applies: higher = more signal.
Test [14] in a line: compound effects on multiple myeloma cell viability – MM1S, calcein-AM fluorescence, 48 h, basal, profiling panel (AID 1165).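 Further: viability of MM1S multiple myeloma cells under basal unstimulated conditions; test concentration not given here.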 The following applies: higher = more signal.
Test [15] in a line: calcein-AM signal in unstimulated myeloma cells – cell-based, calcein-AM fluorescence, 48 h, PK04 Diversity Set, profiling panel (AID 1166).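 Further: cells grown under basal conditions without added stimulus; test concentration not given here.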 The following applies: RPMI8226 myeloma viability, higher = more signal.
A short description of test [16]: JC-1 mitochondrial signal, unstimulated HepG2 cells – cell-based, JC-1 fluorescence, 24 h, 100 nL compound, profiling panel (AID 1167). Further: test concentration not given here. The note with it: HepG2 mitochondrial potential, higher = more signal.
Test [17] in a line: JC-1 mitochondrial signal, unstimulated adipocytes – cell-based, JC-1 fluorescence, 3T3-L1 adipocytes, 24 h, 100 nL compound, profiling panel (AID 1168). Further: test concentration not given here. The note with it: JC-1 mitochondrial fluorescence, higher = more signal, called active from +8 up or from −8 down.
Test [18] can be described thus: JC-1 mitochondrial signal, unstimulated myeloma cells – cell-based, JC-1 fluorescence, RPMI8226, 24 h, 100 nL compound, profiling panel (AID 1169). Further: test concentration not given here. The note with it: JC-1 mitochondrial potential fluorescence, higher = more signal.
The nature of test [19]: JC-1 mitochondrial signal, unstimulated MM1S myeloma – cell-based, JC-1 fluorescence, 24 h, 100 nL compound, profiling panel (AID 1170). Further: test concentration not given here. The note with it: MM1S mitochondrial potential, higher = more signal.
The nature of test [20]: resazurin metabolic signal in A549 cells – cell-based, resazurin fluorescence, 24 h, PK04 Diversity Set, profiling panel (AID 1171). Further: test concentration not given here. The note with it: A549 viability, higher = more signal, called active from +8 up or from −8 down. In general terms: Alamar Blue is a resazurin reagent that responds to reducing activity.

Structures are written as SMILES. Calls of active or inactive are those of the source.

Sequence of NADPH oxidase 4 (Homo sapiens) (Q9NPH5 whole entry, looked up): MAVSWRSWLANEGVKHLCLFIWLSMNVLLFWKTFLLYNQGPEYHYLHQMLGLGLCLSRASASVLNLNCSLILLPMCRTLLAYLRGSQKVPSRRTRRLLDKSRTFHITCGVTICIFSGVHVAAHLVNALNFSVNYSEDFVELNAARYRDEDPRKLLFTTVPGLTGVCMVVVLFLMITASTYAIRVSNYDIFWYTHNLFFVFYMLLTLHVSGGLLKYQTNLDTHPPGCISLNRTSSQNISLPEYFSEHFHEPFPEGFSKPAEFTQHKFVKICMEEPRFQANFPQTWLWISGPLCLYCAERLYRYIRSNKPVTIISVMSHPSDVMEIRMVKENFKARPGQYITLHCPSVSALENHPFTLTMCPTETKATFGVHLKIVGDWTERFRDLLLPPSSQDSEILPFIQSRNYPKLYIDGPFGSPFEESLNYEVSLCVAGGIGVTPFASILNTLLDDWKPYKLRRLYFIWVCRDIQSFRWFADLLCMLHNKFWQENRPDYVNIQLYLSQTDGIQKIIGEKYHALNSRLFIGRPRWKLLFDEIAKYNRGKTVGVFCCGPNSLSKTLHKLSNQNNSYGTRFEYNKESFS
Sequence of NADPH oxidase 2 (Homo sapiens) (P04839 whole entry, looked up): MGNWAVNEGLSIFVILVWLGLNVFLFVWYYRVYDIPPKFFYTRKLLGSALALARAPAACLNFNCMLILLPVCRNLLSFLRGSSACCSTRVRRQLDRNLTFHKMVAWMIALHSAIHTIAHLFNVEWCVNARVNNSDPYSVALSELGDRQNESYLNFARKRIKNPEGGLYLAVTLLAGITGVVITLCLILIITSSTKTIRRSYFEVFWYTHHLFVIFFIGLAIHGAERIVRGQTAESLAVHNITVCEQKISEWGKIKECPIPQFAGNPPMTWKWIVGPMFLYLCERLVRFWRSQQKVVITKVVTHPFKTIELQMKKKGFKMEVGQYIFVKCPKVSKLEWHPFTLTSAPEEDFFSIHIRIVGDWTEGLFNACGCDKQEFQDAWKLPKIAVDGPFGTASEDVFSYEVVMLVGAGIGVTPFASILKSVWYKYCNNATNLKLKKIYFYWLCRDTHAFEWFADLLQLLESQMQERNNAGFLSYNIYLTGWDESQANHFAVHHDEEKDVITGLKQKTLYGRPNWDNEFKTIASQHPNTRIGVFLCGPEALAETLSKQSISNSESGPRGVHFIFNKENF

As to `NCCCCCNC(=O)[C@H]1C[C@H]2C(=O)N[C@@H](Cc3ccccc3)C(=O)N2[C@H]1c1ccc(O)cc1`, the z-score is 0.097 (inactive) in [1]; 3.38 (inactive) in [3]; 0.288 (inactive) in test [4]; 1.54 (inactive) in test [5]; 0.204 (inactive) in [6]; 0.0042 in [7]. In addition, the z-score in test [8] is 0.354 (inactive); in [9] it was -0.384 (inactive); in test [10], -0.912; in [11], 0.422; in test [12], 0.774; in [13] it was -0.642. Also, the z-score in test [14] was 0.309; in [15] it was 0.141; in [16], -0.746; in [17], -0.595 (inactive); in test [18] it was -0.135; in test [19], -0.378. Moreover, the z-score in [20] is 0.107 (inactive). Also, the composite z-score in [2] turned out to be 1.01.

As to `[N-]=[N+]=NCc1ccccc1C[C@@]1(C(=O)N2CCCCC2)N=C(c2ccc(OCCCO)cc2)O[C@@H]1c1ccccc1CN=[N+]=[N-]`, the z-score is 0.464 (inactive) in [1]; 27.5 (active) in test [3]; 19.6 (active) in test [4]; 3.4 (inactive) in test [5]; 2.31 (inactive) in test [6]; -0.276 in [7]. In addition, the z-score in test [8] is -1.29 (inactive); in test [9], -0.467 (inactive); in test [10] it was -0.859; in test [11], -0.683; in [12] it was -0.819; in [13], 0.036. Besides, the z-score in test [14] was -1.39; in test [15], -3.57; in [16], -0.357; in test [17], -0.639 (inactive); in test [18] it was -1.17; in [19], -1.64. For the same molecule, the z-score in [20] was 0.742 (inactive). The molecule also returned a composite z-score in [2] of 0.254.

Turning to `CCCNC(=O)[C@@]1(Sc2ccc(C)cc2)CC(=O)N(C2CCCCC2)[C@@H]1c1ccc(CO)cc1I`, the z-score in test [1] was -0.629 (inactive); in test [3], 4.93 (inactive); in test [4] it was 0.465 (inactive); in [5], 0.0133 (inactive); in test [6] it was 0.376 (inactive); in test [7] it was -0.328. The z-score in test [8] was 0.82 (inactive); in test [9] it was 0.142 (inactive); in [10], 1.61; in test [11], 0.14; in [12] it was 0.53; in test [13] it was 0.265. Also, the z-score in [14] is -2.15; in test [15], -2.58; in test [16] it was -0.478; in [17] it was -0.764 (inactive); in [18] it was -0.503; in [19], -1.04. In addition, the z-score in [20] is 0.696 (inactive). For the same molecule, in [2], the composite z-score was -0.525.

On to `C=CCNC(=O)[C@@H]1[C@H]2C(=O)O[C@H](c3ccccc3)[C@H](c3ccccc3)N2[C@H](c2ccc(O)cc2)[C@@]12C(=O)N(C(=O)OCCOC)c1ccc(C#CCCO)cc12`, for which the z-score in [1] is -0.181 (inactive); in test [3], 2.22 (inactive); in test [4] it was 0.517 (inactive); in test [5], 0.0855 (inactive); in test [6] it was 0.121 (inactive); in test [7], 0.0918. Moreover, the z-score in test [8] was 0.982 (inactive); in [9], 0.194 (inactive); in test [10], 1.06; in test [11], 2.21; in test [12], 1.14; in [13], 0.723. For the same molecule, the z-score in test [14] is -0.824; in test [15], 0.262; in test [16], -0.707; in [17], 0.152 (inactive); in test [18] it was -0.15; in test [19], -0.839. Besides, the z-score in test [20] is 0.292 (inactive). The molecule also showed a composite z-score in [2] of 0.0911.

For `CCCCCCCCCCC(O)C1C=CC2C(=O)N(C)C(=O)C2N1Nc1cc(OC)c(OC)c(OC)c1` (stereo not given), the z-score in test [1] was -1.99 (inactive); in test [3], 13.6 (active); in test [4] it was 3.42 (inactive); in test [5], 0.214 (inactive); in test [6], 2.15 (inactive); in test [7], -0.635. For the same molecule, the z-score is -2.1 (inactive) in test [8]; -4.98 (inactive) in [9]; -0.944 in test [10]; -2.12 in [11]; -0.555 in test [12]; -3.26 in test [13]. Further, the z-score in test [14] is -3.8; in [15] it was -4.07; in [16], -0.993; in test [17] it was 0.485 (inactive); in test [18], -0.913; in [19], -2.12. The z-score in [20] is -1.38 (inactive). For the same molecule, in test [2], the composite z-score was 0.166.

Values taken from PubChem BioAssay.
